Results filed as inconclusive are left out. Activity calls are given as the source filed them. Calls follow the shape of the dose curve; as a rule, active = well fitted inhibition curve with a large enough effect; inconclusive = small, poorly fitted or top-dose-only effect; inactive = flat fitted curve, though single readings scatter.

This assay has as its system CRL-7250. Description: qHTS assay to identify novel small-molecules to repurpose for Merkel cell carcinoma treatment (AID 1296009). Also: nearly all actives have a fitted effect of over 60% in size. The note with it: MCC and control cell lines, CellTiter-Glo viability, 72 h; series mostly up to 44.8 µM. Summed up:
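Cells were incubated with compound for 72 hr at 37 degree celsius before CellTiter-Glo addition. Luminescence was normalized with no-cell wells as full cytotoxicity and DMSO as baseline.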
(In general: qHTS replaces the single test concentration by a dilution series.)
For the compound `CS(=O)(=O)OCCCCOS(C)(=O)=O`, the compound was called inactive.

Turning to `Cc1ccccc1C(OCCN(C)C)c1ccccc1` (stereo unspecified), the compound was classed as inactive.

`Nc1ccc(O)c(C(=O)O)c1`: the compound was classed as inactive.

In the case of `CNCC[C@H](Oc1cccc2ccccc12)c1cccs1`, the compound was called inactive.

For `Cc1[nH]c(=O)c(C#N)cc1-c1ccncc1`, the compound was called inactive.

For `C[C@H]1c2cccc(O)c2C(O)=C2C(=O)[C@]3(O)C(O)=C(C(N)=O)C(=O)[C@@H](N(C)C)[C@@H]3[C@@H](O)[C@@H]21`, the outcome was inactive.

In the case of `O=C1N=C(O)CN1/N=C/c1ccc(-c2ccc([N+](=O)[O-])cc2)o1`, the outcome was inactive.

Consider `CCCCc1ncc(/C=C(\Cc2cccs2)C(=O)O)n1Cc1ccc(C(=O)O)cc1`, for which the outcome was inactive.

In the case of `CN(N=O)C(=O)N[C@@H]1[C@@H](O)[C@H](O)[C@@H](CO)O[C@@H]1O`, the compound was called inactive.

Turning to `COC(c1ccccc1)(c1ccccc1)[C@H](Oc1nc(C)cc(C)n1)C(=O)O`, the result was inactive.

Regarding `NC12CC3CC(CC(C3)C1)C2`, the compound was called inactive.

As to `O[C@@H]1CO[C@H]2[C@@H]1OC[C@@H]2O`, the compound was called inactive.

Regarding `CNCCc1ccccn1`, the call was inactive.

Turning to `CCOC(=O)[C@H](CCc1ccccc1)N[C@@H](C)C(=O)N1Cc2cc(OC)c(OC)cc2C[C@H]1C(=O)O`, the outcome was inactive.

On to `Cc1cc2c(s1)Nc1ccccc1N=C2N1CCN(C)CC1`, for which the result was inactive.

As to `C[C@H]1O[C@H](O[C@H]2[C@H](O)[C@@H](O)[C@@H](O[C@H]3[C@H](O)[C@@H](O)[C@H](O)O[C@@H]3CO)O[C@@H]2CO)[C@H](O)[C@@H](O)[C@@H]1N[C@H]1C=C(CO)[C@@H](O)[C@H](O)[C@H]1O`, the outcome was inactive.

Values taken from PubChem BioAssay (NCATS).
